These results are taken from the supplement of paper PMC10720658.

Structures can show the parent of a compound that is named as a salt. ± gives the standard deviation of the averaged measurements.

The test system of this assay is AEK1 (Tb927.3.2440). Put plainly: percent reduction in TR-FRET probe signal relative to DMSO control; higher = stronger displacement of ATP-site probe (binding). The conditions noted are these: 1 µM; incubation time 1 h. In general terms: Time-resolved FRET reads energy transfer from a long-lived donor to a nearby acceptor.
For the molecule `CC[C@@](C)(Nc1ccnc(-c2c[nH]c3ncccc23)n1)C(=O)NCC(F)(F)F` [Decernotinib (VX-509)], the “percent reduction in TR-FRET probe signal” value (“percent reduction” for short) is -1.74 ± 4.4%.
On to `O=C1Nc2cc(Br)ccc2/C1=C1/Nc2ccccc2/C1=N\O`, for which the “percent reduction” value stood at 2.19 ± 11%.
`COc1cc2nccc(Oc3ccc(NC(=O)Nc4cc(C)on4)c(Cl)c3)c2cc1OC` [Tivozanib (AV-951)]: the “percent reduction” value is -2.48 ± 4.1%.
Then `O=C1NC(=O)/C(=C/c2cccc(C(F)(F)F)c2)S1`, with -3.02 ± 1.9%; and `CCN(CC)CCCC(C)Nc1ccnc2cc(Cl)ccc12.O=P(O)(O)O.O=P(O)(O)O` (configuration not stated) [Chloroquine Phosphate], with -15.1 ± 5.7%.
Then `C[C@@H](Oc1cc(-c2cnn(C3CCNCC3)c2)cnc1N)c1c(Cl)ccc(F)c1Cl`, with 35.4 ± 13%.
Then `O=c1ccc2ccc(O)c(O)c2o1` [Daphnetin], with -1.13 ± 8.9%; and `Oc1ccc2ccccc2c1SSc1c(O)ccc2ccccc12`, with -9.34 ± 9%.
Turning to `COc1cc2nccc(Oc3ccc(NC(=O)Nc4ccc(F)cc4F)c(F)c3)c2cc1OC`, the “percent reduction” value worked out at 10.2 ± 11%.
Take `CN1CCN(CCOc2cc(OC3CCOCC3)c3c(Nc4c(Cl)ccc5c4OCO5)ncnc3c2)CC1` [Saracatinib (AZD0530)]: the “percent reduction” value came out at 11.4 ± 13%.
Then `CCCCCCCCc1ccc(CCC(N)(CO)CO)cc1.Cl` [Fingolimod (FTY720) HCl], with -8.59 ± 6.3%; and `Cc1csc(-c2nnc(Nc3ccc(Oc4ncccc4-c4ccnc(N)n4)cc3)c3ccccc23)c1`, with 55.7 ± 11%; and `O=C1NC(=O)[C@@H](c2cn3c4c(cccc24)CCC3)[C@@H]1c1c[nH]c2ccccc12` [Tivantinib (ARQ 197)], with 5.86 ± 12%.
Then `CN1CCN(c2ccc(Nc3cc(-c4cccc(-n5ccc6cc(C7CC7)cc(F)c6c5=O)c4CO)cn(C)c3=O)nc2)CC1`, with 6.04 ± 9%; and `COc1cc(N2CCC(N)CC2)ccc1Nc1ncc(Cl)c(-c2c[nH]c3ccccc23)n1`, with 7.47 ± 4.6%; and `O=C(Nc1cc(C(F)(F)F)cc(C(F)(F)F)c1)c1cc(Cl)ccc1O`, with 8.68 ± 3.7%.
Then `CC[C@H](Nc1ncnc2[nH]cnc12)c1nc2cccc(F)c2c(=O)n1-c1ccccc1` [CAL-101 (Idelalisib, GS-1101)], with 0.66 ± 12%.
With `Nc1cccc(S(=O)(=O)N2CCCN(S(=O)(=O)c3ccc4c(c3)OCCO4)CC2)c1`, the “percent reduction” value was -6.38 ± 4.5%.
Then `Cc1c[nH]c(-c2cnc(NCCNc3ccc(C#N)cn3)nc2-c2ccc(Cl)cc2Cl)n1.Cl`, with -2.62 ± 8.5%; and `Nc1ncnc2c1c(-c1cccc(OCc3ccccc3)c1)cn2[C@H]1C[C@@H](CN2CCC2)C1`, with 0.997 ± 12%; and `O=C(NC1CCNCC1)c1n[nH]cc1NC(=O)c1c(Cl)cccc1Cl`, with -2.75 ± 9.5%.
Then `CC(C)N(CCC(=O)c1ccc2ccccc2c1)Cc1ccccc1.Cl`, with 1.95 ± 3.1%; and `Cc1cn(-c2cc(NC(=O)c3ccc(C)c(Nc4nccc(-c5cccnc5)n4)c3)cc(C(F)(F)F)c2)cn1` [Nilotinib (AMN-107)], with 17.5 ± 28%.
For `COc1ccc(Cl)cc1NC(=O)Nc1cc(C)nc2ccccc12`, the “percent reduction” value is -2.86 ± 7.3%.
As for `CC(C)(C)c1nc(-c2cccc(NS(=O)(=O)c3c(F)cccc3F)c2F)c(-c2ccnc(N)n2)s1`, the figure is 6.2 ± 7.3%.
As for `C[C@@]1(C(=O)Nc2ccc(F)nc2)CCCN1c1nc(Nc2cc(C3CC3)[nH]n2)c2cccn2n1`, the “percent reduction” value was found to be 23.1 ± 8.1%.
Then `O=C(Nc1c[nH]nc1-c1nc2cc(CN3CCOCC3)ccc2[nH]1)NC1CC1`, with 52 ± 14%.
Take `Cl.O=C1NCCc2[nH]c(-c3ccncc3)cc21`: the “percent reduction” value came to 11.4 ± 8.5%.
As for `Cc1ncc(-c2ccnc(Nc3ccc(S(C)(=O)=O)cc3)n2)n1C(C)C`, the figure is -3.5 ± 1.6%.
Then `Cc1ccc(F)c(NC(=O)Nc2ccc(-c3cccc4[nH]nc(N)c34)cc2)c1` [Linifanib (ABT-869)], with 1.08 ± 12%; and `CNC(=O)CN1CCC(Oc2cc3c(Nc4cccc(Cl)c4F)ncnc3cc2OC)CC1` [Sapitinib (AZD8931)], with -5.78 ± 5.4%.
As for `O=C1NC(=O)C(c2ccccc2[N+](=O)[O-])=C1Nc1ccc(O)c(Cl)c1`, the figure is -2.58 ± 9.4%; as for `COc1ccc(-c2cc3c(C)nc(N)nc3n([C@H]3CC[C@H](OCCO)CC3)c2=O)cn1`, -8.41 ± 7.5%.
As for `CNc1nc(Nc2cn(C(C)(C)C#N)nc2C)ncc1C(F)(F)F`, the “percent reduction” value was -10.7 ± 11%.
As for `C[C@@H]1CCN(C(=O)CC#N)C[C@@H]1N(C)c1ncnc2[nH]ccc12`, the figure is 5.48 ± 7.8%; as for `CCO.N#CC(=C(\N)Sc1ccccc1N)/C(C#N)=C(/N)Sc1ccccc1N`, 0.443 ± 7.1%; as for `Cc1ccc(Nc2nccc(N(C)c3ccc4c(C)n(C)nc4c3)n2)cc1S(N)(=O)=O` [Pazopanib HCl], 3.07 ± 12%.
